From PubChem BioAssay
This is a sample that favours compounds with a hit; in the whole collection about 4.5% have one here.
ZTA DNA inh: blocks Epstein-Barr virus ZTA, an EBNA-1 counter-screen. P03206. ZTA-DNA binding, fluorescence polarization. inhibition, % at 11 µM. 320,000 tested, 0.15% active; in the data active means inhibition above about 33%
Target sequence (P03206 whole entry, looked up): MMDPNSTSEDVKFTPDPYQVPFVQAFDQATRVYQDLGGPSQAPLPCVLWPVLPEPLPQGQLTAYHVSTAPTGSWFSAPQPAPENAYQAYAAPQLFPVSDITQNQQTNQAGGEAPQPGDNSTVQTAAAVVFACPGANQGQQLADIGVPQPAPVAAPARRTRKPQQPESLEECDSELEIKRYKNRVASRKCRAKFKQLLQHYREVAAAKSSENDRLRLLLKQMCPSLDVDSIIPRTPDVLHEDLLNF
EBNA-1 inh: blocks EBNA-1 binding to DNA; EBNA-1 DNA binding, fluorescence polarization; inhibition, % at 14.8 µM; 300,000 tested, 0.34% active; AID 1950; in the data active means inhibition above about 28%
dFosB act: mouse delta FosB homodimer activation; 340,000 tested, 0.99% active; purified delta FosB, TAMRA-CDK5 oligo fluorescence polarization; percent of positive-control signal above neutral wells; P13346; activation, % at 25 µM; AID 493131;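 active means mean activation above about 17%, with every replicate also reaching it, limit read from the data, passing the limit was not always enough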
TPT1 inhibitor: C. albicans TPT1 enzyme inhibition. inhibition, % at 5 µM. recombinant caTPT1, FP RNA substrate dephosphorylation. 300,000 tested, 0.81% active;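 active means inhibition above the mean of all tested compounds plus 3 SD, set per screening campaign, cut at about 24% in these data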
NR3A LBD binder: modulates the human NR3A ligand-binding domain; NR3A LBD differential scanning fluorimetry, Tm shift; 0% = protein alone, 100% = glycine-bound protein; Tm shift relative to glycine control, % at 25 µM; 340,000 tested, 2.5% active;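 active means melting temperature shift of at least 10% of the positive control shift, at one fixed dose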
Rpn11 block: Rpn11 (human) deubiquitinase inhibition. human 26S proteasome, Ub4-pepOG fluorescence polarization; 20S core pre-blocked with epoxomicin. inhibition, % at 20 µM. 360,000 tested, 0.59% active. AID 588493;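 active means inhibition at 20 µM, scaled to each plate's controls, above about 33%, limit read from the data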
Target sequence (O00487 whole entry, looked up): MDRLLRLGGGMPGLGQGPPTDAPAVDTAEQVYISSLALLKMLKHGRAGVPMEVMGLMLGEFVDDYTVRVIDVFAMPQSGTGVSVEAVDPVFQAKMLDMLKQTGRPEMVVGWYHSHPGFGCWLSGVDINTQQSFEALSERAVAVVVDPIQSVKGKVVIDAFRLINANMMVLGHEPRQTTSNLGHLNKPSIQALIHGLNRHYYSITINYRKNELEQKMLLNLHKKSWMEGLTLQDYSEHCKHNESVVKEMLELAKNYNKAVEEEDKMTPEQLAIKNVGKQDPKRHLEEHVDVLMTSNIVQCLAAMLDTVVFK
caTPT1 confirm: TPT1 (C. albicans) inhibition, confirmation; inhibition, % at 5 µM; 2,400 tested, 74% active; recombinant caTPT1, fluorescence polarization, RNase T1 coupled; AID 2149; shares compounds with TPT1 inhibitor;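 active means inhibition above the primary screen limit, the mean inhibition of all tested compounds plus 3 SD, cut at about 25% in these data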
RNase T1 counter: blocks Aspergillus oryzae RNase T1, a TPT1 counter-screen. 2,400 tested, 83% active. shares compounds with TPT1 inhibitor. AID 2153. inhibition, % at 5 µM. RNase T1 cleavage, fluorescence polarization, 1536-well;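 active means inhibition above the solvent-only control well mean plus 3 SD, limit set per screening run, cut at about 23% in these data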;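 further: inhibitors block cleavage so intact labeled substrate keeps polarization high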
Target sequence (P00651 whole entry, looked up): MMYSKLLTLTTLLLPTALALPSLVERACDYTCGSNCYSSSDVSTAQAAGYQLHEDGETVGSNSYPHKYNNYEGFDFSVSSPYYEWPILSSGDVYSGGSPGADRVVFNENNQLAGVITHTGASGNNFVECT
Large screens that a line does not name were inactive (follow-up assays come after a bar, where shown).

O=C(Nc1ccc(-c2nc3cccnc3s2)cc1)c1cccnc1Cl	none
COc1ccc2c(c1)c(/C=C/c1cc[n+](C)cc1)cn2C	TPT1 inhibitor 72 (not shown: Rpn11 block) | caTPT1 confirm 88 | RNase T1 counter 91
CCN(CC)CC(=O)Nc1nc(-c2ccc(Cl)cc2)cs1	TPT1 inhibitor 41 | caTPT1 confirm inactive | RNase T1 counter inactive
Cc1cc(/C=C2\SC(=S)N(C)C2=O)c(C)n1-c1cccc(O)c1	TPT1 inhibitor 78 (not shown: Rpn11 block) | caTPT1 confirm 114 | RNase T1 counter 117
CN(C)c1ccc(/C=C2\N=C(C(C)(C)C)OC2=O)cc1	TPT1 inhibitor 117 (not shown: Rpn11 block) | caTPT1 confirm 129 | RNase T1 counter 140
COCCN1C(=O)/C(=C/c2ccc(N3CCCC3)cc2C)SC1=S	TPT1 inhibitor 115 (not shown: Rpn11 block) | caTPT1 confirm 99 | RNase T1 counter 100
Cc1cc(/C=C2\SC(=S)N(Cc3ccco3)C2=O)c(C)n1-c1ccccc1	TPT1 inhibitor 102 (not shown: Rpn11 block) | caTPT1 confirm 98 | RNase T1 counter 106
N#C/C(=C\c1ccc(N2CCOCC2)o1)C(=O)NCCc1ccccc1	TPT1 inhibitor active (not shown: Rpn11 block) | caTPT1 confirm 181 | RNase T1 counter 171
COc1cc(/C=C2\SC(N)=NC2=O)cc(Br)c1O	TPT1 inhibitor 59 (not shown: Rpn11 block) | caTPT1 confirm 69 | RNase T1 counter 78
COc1ccc(NC(=O)Cn2c(=O)n(CC(=O)NCc3ccco3)c(=O)c3ccccc32)cc1	none
Cc1nc2ccccc2n1/N=C/c1ccc([N+](=O)[O-])s1	TPT1 inhibitor 28 (not shown: Rpn11 block) | caTPT1 confirm 36 | RNase T1 counter 59
CCc1cccc2cc3c(N)c(C(=O)Nc4ccc(S(=O)(=O)N5CCCC5)cc4)sc3nc12	TPT1 inhibitor 39 (not shown: Rpn11 block) | caTPT1 confirm 33 | RNase T1 counter 42
Cc1cc(C)n2nc(-c3ccsc3-n3c(C)ccc3C)cc2n1	TPT1 inhibitor 45 (not shown: Rpn11 block) | caTPT1 confirm 53 | RNase T1 counter 64
CCN(CC)c1ccc(C=C2C(=O)OC3(CCCCC3)OC2=O)cc1	TPT1 inhibitor 101, NR3A LBD binder 18 (not shown: Rpn11 block) | caTPT1 confirm 166 | RNase T1 counter 156
Cn1cccc1CC(=O)N/N=C/c1cccc2ccccc12	TPT1 inhibitor 33 | caTPT1 confirm inactive | RNase T1 counter 30
Cc1cccc(N=C2NC(=O)/C(=C/c3cccn3C)S2)c1	TPT1 inhibitor 31 | caTPT1 confirm 37 | RNase T1 counter 46
CCCCC(CCCC)=N/N=C/c1c(O)n(CC)c2cc(C3=NNC(=O)CC3)ccc12	TPT1 inhibitor 34 (not shown: Rpn11 block) | caTPT1 confirm inactive | RNase T1 counter 22
Cc1oc(C)c2c(=O)ccc3c(c12)OC(N)=C(C#N)C3c1ccc(F)cc1 (stereo unspecified)	TPT1 inhibitor 31 (not shown: Rpn11 block) | caTPT1 confirm inactive | RNase T1 counter 28
COc1ccc(S(=O)(=O)N(C)C[C@H]2Oc3ccc(NC(=O)NC4CCCCC4)cc3C(=O)N([C@H](C)CO)C[C@@H]2C)cc1	none (no result: ZTA DNA inh, EBNA-1 inh, TPT1 inhibitor)
COc1ccc(-n2c(C)cc(/C=C3/SC(=S)N(C)C3=O)c2C)cc1	TPT1 inhibitor 28 (not shown: Rpn11 block) | caTPT1 confirm 63 | RNase T1 counter 75
COc1ccc(/C=C2\SC(c3ccc(C)cc3)=NC2=O)cc1OC	TPT1 inhibitor 87 (not shown: NR3A LBD binder, Rpn11 block) | caTPT1 confirm 84 | RNase T1 counter 90
CCCCCCCCCCCC(=O)c1c(O)cccc1O	none
COCCNC(=O)Cn1cnc2c(cnn2-c2ccc(C)cc2)c1=O	none
CC(C)n1c(O)c(N=NC(=O)CNC(=O)Cc2ccc(Cl)cc2)c2ccccc21	none
CCN(CC)c1ccc(/C=C2/C(=O)ON=C2C)cc1	TPT1 inhibitor 117 (not shown: Rpn11 block) | caTPT1 confirm 132 | RNase T1 counter 134
COc1cc(/C=C2\SC(c3ccc(C)cc3)=NC2=O)cc(OC)c1OC	TPT1 inhibitor 30 (not shown: Rpn11 block) | caTPT1 confirm 40 | RNase T1 counter 50
COc1ccc(CNC(=O)C2CCN(S(=O)(=O)c3cccc4nsnc34)CC2)cc1	none
COCOc1cccc(CN2CCC2(C)C(=O)Nc2ccc(C)cc2)c1 (stereo unspecified)	none (no result: ZTA DNA inh, EBNA-1 inh, dFosB act, TPT1 inhibitor, NR3A LBD binder)
CCCCNc1c(-c2ccc(-c3ccc(C(C)=O)cc3)c(OC)c2)nc2cnccn12	TPT1 inhibitor 26 | caTPT1 confirm 52 | RNase T1 counter 63
Cc1ccc(NC(=O)CN(C)C(=O)c2cccc(S(=O)(=O)N3CCc4ccccc4C3)c2)cc1	none (no result: ZTA DNA inh, EBNA-1 inh, dFosB act, TPT1 inhibitor, NR3A LBD binder)
O=C1c2ccccc2-c2cccc(NS(=O)(=O)c3ccc(C(F)(F)F)cc3)c21	TPT1 inhibitor 42 (not shown: Rpn11 block) | caTPT1 confirm 47 | RNase T1 counter 55
CCc1ccc(NC(=O)CSc2nc3[nH]ncc3c(=O)[nH]2)cc1	none
Cc1cc2c([nH]c3ccccc32)c(C)n1	none
CC1=NN(c2ccc(Cl)c(C(=O)O)c2)C(=O)C1	none
CCn1c(=S)sc2c(=O)n(CC(=O)NCCCc3ccccc3)c(C)nc21	none
COCCNC(=O)/C(C#N)=C/c1ccc(N2CCOCC2)o1	TPT1 inhibitor 157 (not shown: Rpn11 block) | caTPT1 confirm 169 | RNase T1 counter 164
CC1=NOC(=O)/C1=C/c1ccc(N(C)C)cc1	TPT1 inhibitor 78 (no result: dFosB act, Rpn11 block) | caTPT1 confirm 97 | RNase T1 counter 114
CCOC(=O)N1CCN(C(=O)CNC(=O)c2ccc(Br)cc2)CC1	none
CC1(C)NC(=O)N(CCC(=O)Nc2ccc(C(C)(C)C)cc2)C1=O	none (no result: ZTA DNA inh, EBNA-1 inh, dFosB act, TPT1 inhibitor, NR3A LBD binder)
CC1=NN(C(N)=S)C(=O)C1N=Nc1ccc([N+](=O)[O-])cc1 (stereo unspecified)	none
CN(C)c1ccc(/C=C2\C(=N)N3C(=NC2=O)Sc2cc(S(C)(=O)=O)ccc23)cc1	TPT1 inhibitor 122 (no result: dFosB act, NR3A LBD binder, Rpn11 block) | caTPT1 confirm 88 | RNase T1 counter 86
CC(C)c1ccc(O)c(NC(=S)NC(=O)CCc2ccccc2)c1	none
COc1cc(/C=C2\SC(c3ccc(C)cc3)=NC2=O)ccc1O	TPT1 inhibitor 80, Rpn11 block 142 | caTPT1 confirm 98 | RNase T1 counter 101
CCN(CC)c1ccc(/C=C2/C(=O)c3ccc(C(=O)O)cc3C2=O)cc1	TPT1 inhibitor 136 (not shown: Rpn11 block) | caTPT1 confirm 121 | RNase T1 counter 114
COc1ccc(/C=C2/SC(c3ccc(C)cc3)=NC2=O)cc1OC	TPT1 inhibitor 112 (not shown: Rpn11 block) | caTPT1 confirm 80 | RNase T1 counter 85
O=C(CNC(=O)c1ccccc1Cl)NCCc1cccs1	none (no result: ZTA DNA inh, EBNA-1 inh, TPT1 inhibitor)
CCn1c(O)c(/C=N/N=C2CCCCC2)c2cc(C3=NNC(=O)CC3)ccc21	TPT1 inhibitor 37 | caTPT1 confirm inactive | RNase T1 counter 36
CC(C)(C)[C@H]1COC(=O)[C@H](NC(=O)OCC2c3ccccc3-c3ccccc32)C/C=C\C[C@@H](CC(=O)N[C@@H](CO)Cc2ccccc2)C(=O)N1	none (no result: ZTA DNA inh, EBNA-1 inh, TPT1 inhibitor)
COc1ccc(/C=N\NC(=O)c2ccccc2)cc1COc1ccc(F)cc1	none
Cc1cc(=O)[nH]c(-c2ccccc2OC(F)(F)F)n1	none
Cc1cccc(C)c1NC(=O)CSc1nnc(NC(=O)C2CC2)s1	none
CCOc1cc(/C=C2/C(=O)ON=C2C)ccc1O	none
